Screening data as filed in PubChem BioAssay.
RAD52 anneal inh: blocks human RAD52 DNA annealing | recombinant RAD52 DNA annealing, FRET fluorescence | inhibition, % at 18.7 µM | 0.46% of 360,000 active | AID 651710;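 active = every replicate showing at least 50% inhibition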
Target sequence (P43351 whole entry, looked up): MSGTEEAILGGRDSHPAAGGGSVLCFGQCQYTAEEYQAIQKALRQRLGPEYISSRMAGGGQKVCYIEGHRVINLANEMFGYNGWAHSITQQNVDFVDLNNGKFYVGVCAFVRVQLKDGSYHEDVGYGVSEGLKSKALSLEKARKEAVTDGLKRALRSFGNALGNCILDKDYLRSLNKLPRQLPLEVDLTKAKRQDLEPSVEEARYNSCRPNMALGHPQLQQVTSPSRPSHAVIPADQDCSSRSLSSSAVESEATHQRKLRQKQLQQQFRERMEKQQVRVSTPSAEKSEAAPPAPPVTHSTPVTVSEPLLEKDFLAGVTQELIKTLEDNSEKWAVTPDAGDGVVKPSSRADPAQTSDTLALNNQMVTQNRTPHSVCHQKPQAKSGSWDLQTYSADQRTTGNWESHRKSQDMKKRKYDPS
MLL AF4-AF9 inh: MLL-AF4/AF9 protein interaction inhibition. 0.47% of 350,000 active. AlphaScreen, biotin-AF4 peptide binding to FLAG-AF9. inhibition, % at 10 µM. P42568;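 active = every replicate reaching a set inhibition limit, whatever the replicate mean, cut at about 25% in these data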
miR-122 sensor: miR-122 inhibition in Huh7 cells. Huh7 miR-122 Renilla luciferase sensor, 48 h; neutral wells = 0, positive control = 100. activation (reporter increase), % at 12.5 µM. 0.3% of 340,000 active;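 active = mean replicate activation score at least 90 and every replicate individually at or above 90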;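 also: higher luciferase means less miR-122 activity so hits act as miR-122 inhibitors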
NSD2 HMT inh: blocks human histone methyltransferase NSD2; O96028; NSD2 peptide methylation, AlphaScreen, 120 min; inhibition, % at 12.5 µM; 0.54% of 310,000 active; AID 743445; in the data active = inhibition above about 50%
CASP6 VEID inh: blocks human caspase-6 cleavage activity | P55212 | purified caspase-6, Z-VEID-R110 cleavage fluorescence | inhibition, % at 12.5 µM | 0.53% of 350,000 active | AID 686996;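 active = mean inhibition across replicates at least about 35%, with every replicate also reaching that limit, limit read from the data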
Target sequence (P55212 24-179 limits assumed): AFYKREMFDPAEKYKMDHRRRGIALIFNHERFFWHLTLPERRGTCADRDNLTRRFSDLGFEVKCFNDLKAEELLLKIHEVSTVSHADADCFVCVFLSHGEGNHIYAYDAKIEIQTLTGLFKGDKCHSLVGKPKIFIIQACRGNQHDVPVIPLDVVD
Target sequence (P55212 194-293 limits assumed): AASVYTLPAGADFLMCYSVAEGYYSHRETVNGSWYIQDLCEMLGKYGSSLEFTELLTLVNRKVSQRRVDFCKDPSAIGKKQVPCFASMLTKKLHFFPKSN
AlphaScreen art: AlphaScreen assay artifact in NSD2 counter-screen; shares compounds with NSD2 HMT inh; AlphaScreen artifact counterscreen, preloaded methylated H4 peptide; AC35, µM (series often up to 10 µM); 9.4% of 1,500 active; call rule not given here
Of the large screens only hits and unclear results are named; the others gave an inactive call (follow-up assays come after a bar, where shown). The list is not random: actives were taken first. Their share in the collection is about 1.5%.

C[C@@H]1CN([C@@H](C)CO)C(=O)c2cc(NS(=O)(=O)c3cccs3)ccc2O[C@H]1CN(C)S(=O)(=O)c1ccc(F)cc1	none (no result: NSD2 HMT inh)
O=C(CCCCCN1C(=O)C2C3C=CC(C3)C2C1=O)Nc1ccc2ncccc2c1 (configuration not stated)	NSD2 HMT inh 95 (no result: RAD52 anneal inh, MLL AF4-AF9 inh, miR-122 sensor, CASP6 VEID inh) | AlphaScreen art inactive
COC(=O)c1ccccc1-c1ccc(C(c2c(C)[nH][nH]c2=O)c2c(C)[nH][nH]c2=O)o1	NSD2 HMT inh 196, CASP6 VEID inh 42 (no result: miR-122 sensor) | AlphaScreen art inactive
Cc1cc2nn(-c3cccc4ccccc34)nc2cc1NC(=O)c1cccs1	NSD2 HMT inh 126 (no result: MLL AF4-AF9 inh) | AlphaScreen art inactive
Cc1ccc(OCc2cnc(Cl)s2)c(C)c1	NSD2 HMT inh 52 | AlphaScreen art inactive
Cc1noc(C)c1S(=O)(=O)Nc1ccc2c(c1)C(=O)N([C@H](C)CO)C[C@@H](C)[C@@H](CN(C)C(=O)c1ccccc1)OCCCC[C@@H](C)O2	none (no result: NSD2 HMT inh)
Cc1cccc2c(N=NC(=O)c3ccc(NS(=O)(=O)c4cccs4)cc3)c(O)[nH]c12	NSD2 HMT inh 64 | AlphaScreen art inactive
C[C@@H]1CCCCO[C@@H](CN(C)Cc2ccccc2)[C@H](C)CN([C@@H](C)CO)C(=O)c2cc(NS(=O)(=O)c3ccccc3)ccc2O1	none (no result: NSD2 HMT inh)
Cc1ccc(Nc2nnc(SCC(=O)Nc3ccc(S(=O)(=O)N4CCOCC4)cc3)s2)cc1	NSD2 HMT inh 62 (no result: RAD52 anneal inh, MLL AF4-AF9 inh, CASP6 VEID inh) | AlphaScreen art inactive
Cc1nn(CC(=O)Nc2nnc(C(C)C)s2)c(=O)c2ccccc12	NSD2 HMT inh 59 (no result: miR-122 sensor) | AlphaScreen art inactive
CC1CCCC(C)N1C(=O)COC(=O)c1ccc([N+](=O)[O-])o1 (configuration not stated)	NSD2 HMT inh 69 (no result: miR-122 sensor) | AlphaScreen art inactive
CN(C)CCC(=O)N1C/C(=C/c2ccccc2)C(=O)/C(=C\c2ccccc2)C1	NSD2 HMT inh 50 | AlphaScreen art inactive
COc1ccc(N/C=C2\CCc3ccccc3C2=O)cc1	NSD2 HMT inh 95 | AlphaScreen art inactive
CCOC(=O)C(CCCP(=O)(c1ccccc1)c1ccccc1)(NC(C)=O)C(=O)OCC	NSD2 HMT inh 60 | AlphaScreen art inactive
C[N+](C)(C)CCC(=O)N1C/C(=C/c2ccccc2)C(=O)/C(=C\c2ccccc2)C1	NSD2 HMT inh 50 (no result: miR-122 sensor) | AlphaScreen art inactive
COc1cccc(/C(O)=C2\C(=O)C(=O)N(c3ccccn3)C2c2ccccc2OC)c1 (configuration not stated)	none (no result: RAD52 anneal inh, MLL AF4-AF9 inh, CASP6 VEID inh)
CC(C)C#Cc1ccc2c(c1)O[C@@H](CN(C)C(=O)c1cccnc1)[C@@H](C)CN([C@H](C)CO)S2(=O)=O	none (no result: NSD2 HMT inh)
O=C(CSc1nc2nn(-c3ccccc3)c(=O)c-2c2n1CCCCC2)c1ccc(O)c(O)c1	NSD2 HMT inh 94 (no result: RAD52 anneal inh, MLL AF4-AF9 inh, CASP6 VEID inh) | AlphaScreen art 7.9µM
COc1ccc(S(=O)(=O)Nc2ccc3c(c2)C(=O)N([C@@H](C)CO)C[C@H](C)[C@@H](CN(C)S(=O)(=O)c2ccc(OC)cc2)OCCCC[C@H](C)O3)cc1	none (no result: RAD52 anneal inh, MLL AF4-AF9 inh, NSD2 HMT inh, CASP6 VEID inh)
C=CCSc1nnc(-c2ccc(Cl)cc2Cl)o1	NSD2 HMT inh 68 (no result: RAD52 anneal inh, MLL AF4-AF9 inh, CASP6 VEID inh) | AlphaScreen art inactive
O=C(Nc1cc(C(F)(F)F)ccc1N1CCCC1)C1CC(=O)N(Cc2ccccc2)C1 (configuration not stated)	NSD2 HMT inh 56 | AlphaScreen art inactive
Cc1ccc(/C(N)=N/OC(=O)c2cccc(F)c2)cc1	none (no result: RAD52 anneal inh, MLL AF4-AF9 inh, CASP6 VEID inh)
O=C(CN1CCOCC1)N[C@@H]1CC[C@H](CCn2cc(C3CCCC3)nn2)O[C@H]1CO	none (no result: miR-122 sensor, NSD2 HMT inh)
CCc1noc(C)c1C(=O)Nc1ccc(C)c(S(=O)(=O)N2CCCCCC2)c1	none
O=C(O)CC(C(=O)O)N1C(=O)/C(=C/c2ccc(-c3nc4ccccc4s3)o2)SC1=S (configuration not stated)	NSD2 HMT inh 67 (no result: RAD52 anneal inh, MLL AF4-AF9 inh, CASP6 VEID inh) | AlphaScreen art inactive
O=C(O)CC1S/C(=N/N=C/c2ccc(-c3ccc(Cl)cc3[N+](=O)[O-])o2)NC1=O (configuration not stated)	NSD2 HMT inh 60 (no result: RAD52 anneal inh, MLL AF4-AF9 inh, CASP6 VEID inh) | AlphaScreen art inactive
CCN(CC)CCC(=O)c1ccc(F)cc1	NSD2 HMT inh 59 (no result: miR-122 sensor) | AlphaScreen art inactive
CCN1CCN(c2ncnc3scc(-c4ccc(OC)cc4)c23)CC1	NSD2 HMT inh 64 | AlphaScreen art inactive
COCC(=O)N1CC[C@@H]2[C@H]1c1cc(-c3cccc(F)c3)ccc1N(C)[C@H]2CO	none (no result: MLL AF4-AF9 inh, NSD2 HMT inh, CASP6 VEID inh)
CC(=O)c1cc(O)c2ccccc2c1O	NSD2 HMT inh 79, CASP6 VEID inh 38 | AlphaScreen art inactive
C[C@@H]1CN([C@H](C)CO)C(=O)c2cc(N(C)C)ccc2O[C@H]1CN(C)Cc1ccccc1	none (no result: NSD2 HMT inh)
C[C@@H]1CCCCO[C@H](CN(C)S(C)(=O)=O)[C@H](C)CN([C@@H](C)CO)C(=O)c2cc(NC(=O)Nc3ccc4c(c3)OCO4)ccc2O1	none (no result: NSD2 HMT inh)
CCC1(c2ccc(F)cc2)NC(=O)N(CC(=O)N(CCC#N)c2ccccc2)C1=O (configuration not stated)	NSD2 HMT inh 60 | AlphaScreen art inactive
CC/C(=N\NC(=O)c1ccncc1)C12CC3CC(CC(C3)C1)C2	none (no result: RAD52 anneal inh, MLL AF4-AF9 inh, CASP6 VEID inh)
Nc1nc(Nc2ccccc2F)nc(NCCO)c1[N+](=O)[O-]	NSD2 HMT inh 60 | AlphaScreen art inactive
CCN(CC)CCCN=Cc1c(-c2ccccc2)[nH]n(-c2nc3ccccc3s2)c1=O	NSD2 HMT inh 75 (no result: miR-122 sensor) | AlphaScreen art inactive
COc1ccccc1/C=N/Nc1cc(C)nc(N2CCOCC2)n1	NSD2 HMT inh 57 (no result: miR-122 sensor) | AlphaScreen art inactive
O=C(c1ccncc1)N1C[C@@H]2N[C@H](C1)C2c1ccc(/C=C/c2ccccc2)cc1 (some centres not stated)	none (no result: miR-122 sensor, NSD2 HMT inh)
CS(=O)(=O)N1CC(=O)N2[C@@H](CO)[C@H](c3ccc(C#CCC4CCCC4)cc3)[C@@H]2C1	none (no result: miR-122 sensor, NSD2 HMT inh)
COc1ccc(-c2ccc3n(c2=O)C[C@@H]2[C@@H](CO)[C@H](C(=O)N4CCOCC4)[C@H]3N2C)cc1	none (no result: miR-122 sensor, NSD2 HMT inh)
C[C@H]1CN([C@@H](C)CO)C(=O)c2cccc(NC(=O)C3CCOCC3)c2O[C@H]1CN(C)C(=O)Nc1cccc2ccccc12	none (no result: NSD2 HMT inh)
Cc1cccn2c(=O)c3cc(C(=O)NCCCn4ccnc4)n(C)c3nc12	NSD2 HMT inh 118 (no result: RAD52 anneal inh, MLL AF4-AF9 inh, CASP6 VEID inh) | AlphaScreen art inactive
NC(=O)COC(=O)c1ccc(Cl)c(S(=O)(=O)N2CCN(c3ccc(F)cc3)CC2)c1	NSD2 HMT inh 52 (no result: miR-122 sensor) | AlphaScreen art inactive
COc1ccc2oc(C(=O)N3CCN(C(c4ccccc4)c4ccccc4)CC3)c(C)c2c1	none
COc1ccc(CCC(=O)Nc2ccc(S(=O)(=O)Nc3ncccn3)cc2)cc1	none
CO[C@H]1CN(C)C(=O)c2cc(NC(=O)C3CCOCC3)ccc2OC[C@@H](C)N(Cc2nccs2)C[C@H]1C	none (no result: miR-122 sensor, NSD2 HMT inh)
C[C@@H]1CN([C@H](C)CO)C(=O)c2cc(C#Cc3ccncc3)cnc2O[C@@H]1CN(C)C(=O)CN(C)C	none (no result: NSD2 HMT inh)
COC(=O)c1cccc(-c2ccc(C(c3c(C)[nH][nH]c3=O)c3c(C)[nH][nH]c3=O)o2)c1	NSD2 HMT inh 107 | AlphaScreen art inactive
Cc1noc(C)c1NC(=O)N(C)C[C@H]1Oc2c(NC(=O)CCCCCC(=O)Nc3ccccc3N)cccc2C(=O)N([C@@H](C)CO)C[C@H]1C	none (no result: miR-122 sensor, NSD2 HMT inh)
CN1c2ccc(C#Cc3cccnc3)cc2[C@@H]2[C@@H](CCN2S(=O)(=O)c2cccc(F)c2)[C@@H]1CO	none (no result: NSD2 HMT inh)
O=C(O)/C(=C\c1ccc(Br)cc1)c1ccc(S(=O)(=O)N2CCCCC2)s1	none (no result: miR-122 sensor)
COC(=O)C[C@@H]1CC[C@@H]2[C@H](COc3ccc(NS(=O)(=O)c4ccc(F)cc4)cc3C(=O)N2C)O1	none (no result: MLL AF4-AF9 inh, NSD2 HMT inh, CASP6 VEID inh)
